Experimental findings from ChEMBL document CHEMBL3988442, “University of Dundee, Small-Polar-MMV Screening Library” (2021) are described below.

For some of these results: Measured potencies and affinities stand elsewhere.

Common to all, as to design: scale not given: direction of the effect not stated beside the values
Test [1] concerns the target Protein translocase subunit SecA (Escherichia coli (strain K12)) (UniProt P10408). As to the kind of experiment: Assay to Identify E. coli SecA ATPase Inhibitors. In kind it is functional. As to conditions: 30 µM.
The target in test [2] is T1, Ubiquitin-activating enzyme e1, putative (Leishmania donovani (strain BPK282A1)) (UniProt E9BSI1).
T1 sequence (whole entry): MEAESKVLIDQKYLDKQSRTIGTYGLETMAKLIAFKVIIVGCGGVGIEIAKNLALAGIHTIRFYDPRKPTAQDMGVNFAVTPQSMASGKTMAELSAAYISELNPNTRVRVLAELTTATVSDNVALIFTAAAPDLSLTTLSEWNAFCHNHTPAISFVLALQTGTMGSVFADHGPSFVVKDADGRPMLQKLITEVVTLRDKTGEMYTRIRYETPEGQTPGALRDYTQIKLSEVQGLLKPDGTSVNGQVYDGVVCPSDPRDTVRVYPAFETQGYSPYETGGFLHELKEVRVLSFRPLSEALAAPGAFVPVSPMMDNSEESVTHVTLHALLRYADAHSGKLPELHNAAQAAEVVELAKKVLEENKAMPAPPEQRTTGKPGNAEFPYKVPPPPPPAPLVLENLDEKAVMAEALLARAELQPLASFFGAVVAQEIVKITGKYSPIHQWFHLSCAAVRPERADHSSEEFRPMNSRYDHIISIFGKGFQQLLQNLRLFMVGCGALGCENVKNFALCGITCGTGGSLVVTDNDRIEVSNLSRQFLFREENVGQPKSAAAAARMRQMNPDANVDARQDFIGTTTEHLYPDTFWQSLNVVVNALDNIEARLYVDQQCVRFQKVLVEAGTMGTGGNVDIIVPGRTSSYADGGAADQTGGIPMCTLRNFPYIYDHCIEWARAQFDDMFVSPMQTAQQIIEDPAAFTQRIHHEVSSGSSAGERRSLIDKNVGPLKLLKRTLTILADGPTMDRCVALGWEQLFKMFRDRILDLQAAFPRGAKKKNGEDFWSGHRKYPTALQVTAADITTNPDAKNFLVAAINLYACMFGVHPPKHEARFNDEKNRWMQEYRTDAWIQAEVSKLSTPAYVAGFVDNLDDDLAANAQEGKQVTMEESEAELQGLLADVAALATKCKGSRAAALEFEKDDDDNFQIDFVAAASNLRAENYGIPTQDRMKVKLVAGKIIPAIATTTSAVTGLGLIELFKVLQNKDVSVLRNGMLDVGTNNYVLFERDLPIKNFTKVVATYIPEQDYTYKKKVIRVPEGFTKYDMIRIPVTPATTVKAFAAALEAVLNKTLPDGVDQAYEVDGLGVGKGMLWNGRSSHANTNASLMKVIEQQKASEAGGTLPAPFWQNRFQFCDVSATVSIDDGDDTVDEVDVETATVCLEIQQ
Description: Leishmania donovani Ubiquitin Activating Enzyme (LdE1). In kind it is functional. As to conditions: 30 µM.

Test [3] concerns the target AMP-activated protein kinase, AMPK (Homo sapiens) (UniProt P54646+O43741+P54619+Q9UGJ0+Q9Y478+Q13131+Q9UGI9). Description: AMP-dependent Kinase enzyme assay. An in vitro enzyme assay that detects ADP turnover that is directly proportional to AMPK activity. This uses naive AMPK that is activated during the assay with MK-8722. In kind it is functional. The settings on record: 30 µM.

The target in test [4] is Sialic acid-binding Ig-like lectin 9 (Homo sapiens) (UniProt Q9Y336). As to the kind of experiment: Hs-Siglec9 ALPHAscreen SOP 20170721. The settings on record: 10 µM. (Bead proximity is the source of the signal in Alpha formats.)
Sequence of Sialic acid-binding Ig-like lectin 9 (Homo sapiens) (Q9Y336 whole entry): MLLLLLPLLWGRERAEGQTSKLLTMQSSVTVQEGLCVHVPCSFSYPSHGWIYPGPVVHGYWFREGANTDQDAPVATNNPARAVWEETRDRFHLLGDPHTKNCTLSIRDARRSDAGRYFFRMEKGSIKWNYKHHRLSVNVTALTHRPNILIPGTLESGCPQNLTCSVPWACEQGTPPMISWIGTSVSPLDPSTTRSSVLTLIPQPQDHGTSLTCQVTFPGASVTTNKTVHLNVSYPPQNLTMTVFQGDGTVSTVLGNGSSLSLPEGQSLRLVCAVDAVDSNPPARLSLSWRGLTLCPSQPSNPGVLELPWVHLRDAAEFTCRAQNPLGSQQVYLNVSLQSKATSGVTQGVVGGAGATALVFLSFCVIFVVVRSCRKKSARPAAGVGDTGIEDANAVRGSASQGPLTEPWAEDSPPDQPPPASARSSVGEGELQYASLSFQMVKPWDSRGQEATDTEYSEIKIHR
The test system of another test is Trypanosoma cruzi. Description: Trypanosoma cruzi phosphomannomutase and mannose-1-phosphate guanylyltransferase assay. The settings on record: 10 µM. Type of test: functional.
In test [5] the target is T2, Arginase-2, mitochondrial (Homo sapiens) (UniProt P78540).
T2 sequence (whole entry): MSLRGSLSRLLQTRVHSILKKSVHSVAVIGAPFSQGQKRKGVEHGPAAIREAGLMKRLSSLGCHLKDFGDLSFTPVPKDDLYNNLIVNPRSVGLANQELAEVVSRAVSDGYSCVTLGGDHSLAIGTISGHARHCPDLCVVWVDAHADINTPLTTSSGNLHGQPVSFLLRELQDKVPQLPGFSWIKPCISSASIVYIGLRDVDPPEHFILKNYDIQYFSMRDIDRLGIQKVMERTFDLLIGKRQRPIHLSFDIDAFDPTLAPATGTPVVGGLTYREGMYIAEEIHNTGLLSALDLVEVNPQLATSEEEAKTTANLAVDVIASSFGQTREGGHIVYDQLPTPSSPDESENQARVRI
Description: in vitro enzyme assay to detect the production of urea directly proportional to the activity of Arginase II. Also: in the data most compounds retested in dose-response had high values. Type of test: functional. The settings on record: 33.3 µM.

Test [6] deals with T3, Proteasome subunit beta (Trypanosoma cruzi) (UniProt O96673).
T3 sequence (whole entry): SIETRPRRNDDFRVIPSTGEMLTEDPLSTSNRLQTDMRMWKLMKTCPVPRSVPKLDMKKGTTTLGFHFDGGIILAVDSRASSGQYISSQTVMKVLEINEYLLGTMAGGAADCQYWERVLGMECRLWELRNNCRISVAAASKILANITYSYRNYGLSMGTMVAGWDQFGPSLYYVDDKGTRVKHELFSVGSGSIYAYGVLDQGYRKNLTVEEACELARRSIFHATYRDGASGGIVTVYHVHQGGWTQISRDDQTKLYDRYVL
Description: Trypanosoma cruzi proteasome chymotrypsin-like activity (TcProtChymo) assay. Also: in the data most compounds retested in dose-response had high values. In kind it is functional. The settings on record: 9.37 µM.

The next test is filed under the species Homo sapiens. Description: To identify inhibition of the IFN signalling (Jak-Stat) pathway via expression of an eGFP reporter gene under the control of an IFN-stimulated response element (ISRE) containing MxA promoter. Type of test: functional. As to conditions: 30 µM. In general terms: In a reporter assay the amount or activity of a reporter protein is the signal.

The target of test [7] is T4, Tyrosyl-tRNA synthetase, putative (Trypanosoma cruzi (strain CL Brener)) (UniProt Q4DSP6).
T4 sequence (whole entry): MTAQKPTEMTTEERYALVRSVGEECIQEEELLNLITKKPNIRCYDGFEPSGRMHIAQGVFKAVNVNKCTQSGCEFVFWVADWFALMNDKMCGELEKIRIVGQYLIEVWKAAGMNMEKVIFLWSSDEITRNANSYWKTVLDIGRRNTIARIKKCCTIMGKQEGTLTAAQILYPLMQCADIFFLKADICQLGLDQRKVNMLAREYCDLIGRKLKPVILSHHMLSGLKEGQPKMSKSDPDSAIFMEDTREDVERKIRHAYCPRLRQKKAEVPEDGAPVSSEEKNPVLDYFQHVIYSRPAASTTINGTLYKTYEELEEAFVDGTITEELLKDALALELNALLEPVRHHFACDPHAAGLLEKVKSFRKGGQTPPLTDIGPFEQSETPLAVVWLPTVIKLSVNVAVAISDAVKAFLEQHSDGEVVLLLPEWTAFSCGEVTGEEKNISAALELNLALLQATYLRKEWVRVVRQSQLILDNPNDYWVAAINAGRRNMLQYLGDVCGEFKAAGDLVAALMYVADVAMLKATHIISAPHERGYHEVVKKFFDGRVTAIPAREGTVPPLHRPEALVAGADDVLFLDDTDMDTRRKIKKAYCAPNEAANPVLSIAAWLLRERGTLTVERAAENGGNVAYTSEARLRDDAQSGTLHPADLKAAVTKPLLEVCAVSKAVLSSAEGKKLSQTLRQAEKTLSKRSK
Description: Trypanosoma cruzi tyrosyl tRNA synthetase (TcYRS) _High Tyrosine SOP. Also: in the data most compounds retested in dose-response had high values. In kind it is functional. The settings on record: 30 µM.

Test [8] concerns the target T4, Tyrosyl-tRNA synthetase, putative (Trypanosoma cruzi (strain CL Brener)). Description: Trypanosoma cruzi tyrosyl tRNA synthetase (TcYRS) SOP. Type of test: functional. The settings on record: 30 µM.
The target in test [9] is Chromo domain-containing protein 1 (Saccharomyces cerevisiae (strain ATCC 204508 / S288c) (Baker's yeast)) (UniProt P32657). Description: ScCHD-1 Enzyme Inhibition Assay. Also: in the data most compounds retested in dose-response had high values. Type of test: functional. The settings on record: 30 µM.
Sequence of Chromo domain-containing protein 1 (Saccharomyces cerevisiae (strain ATCC 204508 / S288c) (Baker's yeast)) (P32657 whole entry, the tested form may be a part): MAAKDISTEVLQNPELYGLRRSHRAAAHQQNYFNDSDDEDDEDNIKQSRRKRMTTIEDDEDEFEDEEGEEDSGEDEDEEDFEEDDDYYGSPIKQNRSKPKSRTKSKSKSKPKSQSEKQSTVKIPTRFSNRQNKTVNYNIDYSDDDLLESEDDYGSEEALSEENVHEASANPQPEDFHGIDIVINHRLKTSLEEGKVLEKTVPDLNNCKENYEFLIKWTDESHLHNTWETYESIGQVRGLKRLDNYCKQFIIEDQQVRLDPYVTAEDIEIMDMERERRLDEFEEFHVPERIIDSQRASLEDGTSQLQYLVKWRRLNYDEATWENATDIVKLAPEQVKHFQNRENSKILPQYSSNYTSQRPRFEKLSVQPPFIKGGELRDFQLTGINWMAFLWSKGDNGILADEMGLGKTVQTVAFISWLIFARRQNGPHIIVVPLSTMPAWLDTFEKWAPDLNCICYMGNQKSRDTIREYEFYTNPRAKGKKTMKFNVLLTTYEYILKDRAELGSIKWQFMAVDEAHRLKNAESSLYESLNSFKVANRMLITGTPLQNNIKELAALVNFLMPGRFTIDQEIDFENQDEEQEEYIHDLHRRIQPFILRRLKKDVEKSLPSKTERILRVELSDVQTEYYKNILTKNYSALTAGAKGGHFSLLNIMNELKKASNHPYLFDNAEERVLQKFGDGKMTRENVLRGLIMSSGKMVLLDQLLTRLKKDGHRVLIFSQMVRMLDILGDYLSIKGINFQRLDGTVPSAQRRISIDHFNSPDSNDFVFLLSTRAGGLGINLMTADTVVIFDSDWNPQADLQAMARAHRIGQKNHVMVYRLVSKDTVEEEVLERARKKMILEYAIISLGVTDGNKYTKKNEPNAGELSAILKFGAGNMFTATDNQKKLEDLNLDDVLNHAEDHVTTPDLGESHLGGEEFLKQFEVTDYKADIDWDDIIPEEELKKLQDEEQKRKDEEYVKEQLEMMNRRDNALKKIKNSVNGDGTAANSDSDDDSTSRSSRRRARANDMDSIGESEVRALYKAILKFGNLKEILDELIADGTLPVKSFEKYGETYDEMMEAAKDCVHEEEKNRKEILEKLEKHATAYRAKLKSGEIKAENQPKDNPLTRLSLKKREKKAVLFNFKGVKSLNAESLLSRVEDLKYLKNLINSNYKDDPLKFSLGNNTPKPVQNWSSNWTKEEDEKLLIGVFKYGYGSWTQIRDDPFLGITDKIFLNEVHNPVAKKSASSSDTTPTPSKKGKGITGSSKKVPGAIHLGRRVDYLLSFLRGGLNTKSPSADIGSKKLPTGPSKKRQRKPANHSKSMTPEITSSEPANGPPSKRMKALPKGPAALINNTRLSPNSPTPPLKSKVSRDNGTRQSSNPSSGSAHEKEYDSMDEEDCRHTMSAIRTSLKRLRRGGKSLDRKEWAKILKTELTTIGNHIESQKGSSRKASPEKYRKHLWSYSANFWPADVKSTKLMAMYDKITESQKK

Sequence of Protein translocase subunit SecA (Escherichia coli (strain K12)) (P10408 whole entry): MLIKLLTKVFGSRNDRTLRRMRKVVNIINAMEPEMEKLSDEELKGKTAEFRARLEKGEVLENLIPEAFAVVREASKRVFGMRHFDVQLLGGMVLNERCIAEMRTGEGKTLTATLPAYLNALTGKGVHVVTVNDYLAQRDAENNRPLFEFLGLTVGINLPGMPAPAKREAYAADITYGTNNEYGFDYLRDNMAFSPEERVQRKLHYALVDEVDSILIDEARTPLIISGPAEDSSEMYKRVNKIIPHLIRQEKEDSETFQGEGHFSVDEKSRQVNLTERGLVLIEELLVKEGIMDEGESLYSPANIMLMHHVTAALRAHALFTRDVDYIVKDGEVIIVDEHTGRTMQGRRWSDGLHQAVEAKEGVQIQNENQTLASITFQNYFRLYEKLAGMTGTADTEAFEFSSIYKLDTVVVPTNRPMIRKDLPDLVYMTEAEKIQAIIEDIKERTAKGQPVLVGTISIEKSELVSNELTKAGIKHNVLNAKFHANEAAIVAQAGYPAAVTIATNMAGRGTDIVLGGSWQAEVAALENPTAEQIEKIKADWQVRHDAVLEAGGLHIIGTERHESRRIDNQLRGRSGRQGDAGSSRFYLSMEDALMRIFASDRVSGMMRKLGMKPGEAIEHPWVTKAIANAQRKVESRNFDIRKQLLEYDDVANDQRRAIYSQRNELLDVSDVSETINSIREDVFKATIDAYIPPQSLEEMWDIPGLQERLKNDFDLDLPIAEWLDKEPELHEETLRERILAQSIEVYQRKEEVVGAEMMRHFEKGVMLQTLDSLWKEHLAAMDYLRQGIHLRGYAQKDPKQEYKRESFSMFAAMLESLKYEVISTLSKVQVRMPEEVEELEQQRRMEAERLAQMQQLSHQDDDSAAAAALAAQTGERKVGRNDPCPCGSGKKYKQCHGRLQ

Take `CCc1nc(NS(=O)(=O)c2ccc(C)cc2Cl)no1`: the Percent Effect is -5.01% in test [1]; -2.67% in test [2]; -2.5% in test [3]; 11.5% in test [4]; 4.19% in the test on Trypanosoma cruzi; 1.56% in test [5]. The Percent Effect was -1.57% in test [6]; -10.5% in the test filed under Homo sapiens; 2.73% in test [7]; 6.17% in test [8]; -1.19% in test [9].

In the case of `Cc1cc(C(=O)N2CCN(C(=O)Cc3ccccn3)CC2)c(C)s1`, the Percent Effect was -3.63% in [1]; 6.33% in test [2]; 1.98% in test [3]; -0.00439% in test [4]; -1.54% in the test on Trypanosoma cruzi; -11% in [5]. Further, the Percent Effect is 4.8% in [6]; -10.2% in the test filed under Homo sapiens; 7.29% in test [7]; 7.59% in [8]; 5.75% in test [9].

As for `CN1CCCc2cc(NC(=O)N3CCOC(C(N)=O)C3)ccc21` (stereo unspecified), the Percent Effect in test [1] was 4.12%; in [2], 21.9%; in test [3] it was 34.2%; in [4], 5.33%; with Trypanosoma cruzi it was 5.75%; in test [5], -1.2%. For the same compound, the Percent Effect was 10.5% in test [6]; 14.3% in the test listed under Homo sapiens; 8.33% in [7]; 21% in test [8]; -3.37% in test [9].

In the case of `CNc1cc2c(nn1)CCN(C(=O)c1cc(F)cc(F)c1)C2`, the Percent Effect in test [1] is -4.7%; in [2], 10.4%; in test [3] it was 2.19%; in [4], 3.45%; in the test with Trypanosoma cruzi, 2.84%; in [5], -3.16%. Moreover, the Percent Effect was 6.06% in [6]; 3.72% in the test listed under Homo sapiens; 6.67% in test [7]; 9.41% in [8]; -21.1% in [9].

As to `COCC(=O)NCCn1ccc2c(OC)cccc21`, the Percent Effect is -0.301% in test [1]; 17.3% in [2]; 0.941% in test [3]; 6.9% in [4]; 0.393% with Trypanosoma cruzi; -3.7% in [5]. The Percent Effect in test [6] is 10.5%; in the test filed under Homo sapiens, 19.7%; in test [7], 6.35%; in [8] it was 15.4%; in test [9], -8%.

Turning to `CC(C)(C)c1ccn(C2(C(=O)O)CCN(c3nccc(N)n3)CC2)n1`, the Percent Effect is -4.48% in test [1]; -6.94% in [2]; 0.972% in test [3]; 0.435% in test [4]; -2.23% in the test on Trypanosoma cruzi; -0.442% in [5]. The Percent Effect in test [6] was 10.7%; in the test filed under Homo sapiens, 0.112%; in test [7], 3.16%; in test [8] it was -5.13%; in test [9] it was 6.06%.

Take `Cc1nn(C)c(C)c1C1CCCN1C(=O)c1ccc(CN(C)C)cc1` (stereo unspecified): the Percent Effect in [1] was -0.183%; in [2], 21.6%; in [3], 2.25%; in test [4], -4.88%; with Trypanosoma cruzi, 2.14%; in test [5], 0.554%. Further, the Percent Effect in test [6] is 11.1%; in the test listed under Homo sapiens, 11.4%; in [7], -20.8%; in [8], 23.2%; in test [9], -6.46%.

For the compound `CC(=O)Nc1nc(C(=O)N2CCCC2Cn2cc(C)cn2)cs1` (stereo unspecified), the Percent Effect in test [1] was -5.22%; in test [2] it was 10.4%; in [3], 1.53%; in test [4], 17.1%; with Trypanosoma cruzi, -6.76%; in [5], 1.47%. Moreover, the Percent Effect in [6] was 14.5%; in the test listed under Homo sapiens it was 26.6%; in [7], 2.86%; in test [8], 9.41%; in test [9], -19.2%.

For the compound `COc1c(C2CCCN2C(=O)c2csc(C(C)C)n2)c(C)nn1C` (stereo unspecified), the Percent Effect in test [1] was -5.84%; in [2], 5.2%; in test [3], 2.93%; in [4], 11.7%; in the test with Trypanosoma cruzi it was 0.187%; in test [5] it was 1.07%. For the same compound, the Percent Effect in [6] is -5.91%; in the test listed under Homo sapiens, 8.75%; in test [7] it was 3.88%; in test [8] it was 9.76%; in [9] it was 0.696%.

On to `O=C(NCCCn1cccn1)C1(c2ccc(Br)cc2)CC1`, for which the Percent Effect in test [1] was 0.127%; in test [2] it was 8.22%; in test [3], 12.9%; in test [4], -1.49%; with Trypanosoma cruzi, -3.13%; in test [5] it was 2.73%. Further, the Percent Effect is 10.1% in test [6]; 8.94% in the test filed under Homo sapiens; 4.3% in test [7]; 10% in test [8]; -4.29% in test [9].

For the compound `CCC1=N[C@@]2(CC[C@@H]3CN(CC4CC4)C[C@@H]32)C(=O)N1C`, the Percent Effect is -4.94% in [1]; 10.8% in test [2]; 1.5% in test [3]; 0.724% in test [4]; -1.86% in the test on Trypanosoma cruzi; 0.319% in [5]. Moreover, the Percent Effect was 19.2% in [6]; -28.1% in the test filed under Homo sapiens; 0% in test [7]; 15.4% in test [8]; -3.77% in [9].
